Compound activity (PubChem BioAssay)
The list is not random: actives were taken first. Their share in the collection is about 2.9%.
BioA inh = BioA (M. tuberculosis) enzyme inhibition. actives 0.096% (n = 360,000). purified M. tuberculosis BioA enzyme, plate reader. inhibition, % at 9.99 µM; in the data active means inhibition above about 40%
Mtb hypoxia inh = reduces hypoxia-regulated biosensor signal in M. tuberculosis | fluorescence inhibition, % (no concentration beside the values) | actives 0.1% (n = 300,000) | M. tuberculosis hypoxia-regulated fluorescent reporter, fluorescence | AID 1159583; in the data active means fluorescence inhibition mostly above about 23%, no sharp cut-off; inactive means mostly below about 17%
FBA Mtb inh = inhibitors of M. tuberculosis fructose-bisphosphate aldolase; actives 2.3% (n = 360,000); P9WQA3; purified M. tuberculosis FBA, fluorescence read-out; inhibition, % at 1 µM; AID 588726; in the data active means inhibition above about 27%;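 further: 0% = vehicle and 100% = reference inhibitor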
Target sequence (P9WQA3 whole entry, looked up): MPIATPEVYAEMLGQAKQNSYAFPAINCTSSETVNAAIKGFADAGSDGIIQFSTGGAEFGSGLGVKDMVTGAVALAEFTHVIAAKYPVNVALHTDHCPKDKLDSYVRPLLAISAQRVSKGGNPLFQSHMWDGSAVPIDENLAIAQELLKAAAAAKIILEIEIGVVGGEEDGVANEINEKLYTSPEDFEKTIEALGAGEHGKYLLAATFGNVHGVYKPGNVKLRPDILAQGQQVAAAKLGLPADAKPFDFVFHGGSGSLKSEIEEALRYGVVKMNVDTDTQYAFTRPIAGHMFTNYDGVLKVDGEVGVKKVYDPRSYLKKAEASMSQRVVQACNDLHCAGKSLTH
GDH-TPI counter = GDH-TPI coupled enzyme inhibition counter-screen; GDH-TPI coupled enzyme counterscreen, NADH absorbance; inhibition, % at 4.8 µM; actives 1.2% (n = 360,000); in the data active means inhibition above about 30%;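 further: 0% = DMSO wells and 100% = wells lacking the enzyme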
FadD28 FP inh = blocks FadD28 binding to the bisubstrate probe. fluorescence polarization. actives 0.22% (n = 360,000). inhibition, % at 12.5 µM; in the data active means inhibition above about 8.5%, passing the limit was not always enough
* = called active by the depositor; / = no result given; + = active, no number.

SMILES | BioA inh | Mtb hypoxia inh | FBA Mtb inh | GDH-TPI counter | FadD28 FP inh
COc1ccc(S(=O)(=O)N(C)C[C@@H]2OCCCC[C@H](C)Oc3ccc(N(C)C)cc3C(=O)N([C@@H](C)CO)C[C@H]2C)cc1 | -1.4 | / | / | / | /
CCOC(=O)N1CCN(c2ccc(Cl)cc2)CC1 | -2.0 | 17.5 | 1.4 | 5.9 | -2.6
CNc1cnc(-c2ccc(F)c(F)c2F)cn1 | 0.7 | / | 165.9* | 10.2 | -0.3
COc1cc(/C=N/NC(=O)C(=O)NCc2cccnc2)ccc1O | -3.6 | / | 0.2 | 34.5* | 0.4
CCC(=O)N1C[C@@H]2[C@H](c3ccccc31)[C@H](CO)N2C(=O)CC1CC1 | 5.5 | / | / | / | /
O=C(NC1CC=CCC(CC(=O)N(CCO)Cc2ccccc2)C(=O)NCCOC1=O)OCC1c2ccccc2-c2ccccc21 (stereo not given) | / | -9.3 | / | / | /
CCOc1ccc(C=NNC(=O)Cc2csc(Nc3cccc(C(F)(F)F)c3)n2)cc1 | / | 9.4 | / | / | /
CCN(CC)c1ccc2c(-c3ccc(S(=O)(=O)O)cc3S(=O)(=O)[O-])c3ccc(=[N+](CC)CC)cc-3oc2c1 | -78.3 | 39.0* | 0.0 | 15.0 | 135.4*
CCOc1ccc(CCN2C(=S)N([C@@H](CC(C)C)CN3CCCC3CN3C(=S)NC[C@@H]3Cc3ccc(O)cc3)C[C@@H]2Cc2ccc(O)cc2)cc1 (stereo not given in full) | -2.2 | / | -1.1 | 17.7 | -1.4
CCOC(=O)c1sc(NC(=O)c2ccc(OC)cc2)nc1C | -1.6 | 0.2 | 5.2 | 6.2 | -3.2
CC(=NO)c1ccc(Oc2cnccn2)cc1 | / | -8.4 | / | / | /
O=C(CNC(=O)c1cccc(F)c1)N/N=C/c1ccc(O)c([N+](=O)[O-])c1 | / | / | -4.0 | 21.6 | 0.6
CO[C@H]1CN(C)C(=O)c2cc(NC(=O)C3CC3)ccc2OC[C@H](C)N(C(=O)CN2CCOCC2)C[C@@H]1C | -2.7 | / | / | / | /
CCC1(c2ccccc2)NC(=O)N(CC(=O)Nc2ccc3c(C)cc(=O)oc3c2)C1=O (stereo not given) | -6.0 | 2.7 | 198.1* | 20.9 | -1.4
CCOC(=O)c1ccc2c(c1)sc(=NC(=O)c1ccco1)n2CCOC | 0.4 | 4.8 | 9.8 | 17.6 | -3.8
C[C@H](CO)N1C[C@H](C)[C@@H](CN(C)Cc2cccc(C(=O)O)c2)Oc2cc(C3=CCCCC3)ccc2S1(=O)=O | 7.0 | / | / | / | /
COc1cc(/C=C2/S/C(=N/S(=O)(=O)Cc3ccccc3)NC2=O)c([N+](=O)[O-])cc1OC | -0.2 | -18.4 | -3.0 | 33.8* | 3.9
CCOC(=O)C1CCCN(c2oc(-c3ccc(OC)cc3)nc2C#N)C1 (stereo not given) | 1.0 | -2.8 | 131.8* | -1.9 | -3.1
O=c1[nH]c(=S)c2c(n1-c1ccccc1)CCC2 | 0.3 | 13.8 | -2.4 | 35.3* | -0.2
Cc1noc(C)c1NC(=O)NCC[C@H]1CC[C@@H](NC(=O)Nc2cccc(F)c2)[C@@H](CO)O1 | 2.8 | / | / | / | /
Cc1ccc(-c2cc(C(=O)N3CCOCC3)c3ccccc3n2)o1 | / | 10.5 | 119.9* | 21.6 | -0.4
C[C@@H]1CN([C@@H](C)CO)S(=O)(=O)c2ccc(C#C[C@@H](C)O)cc2O[C@@H]1CN(C)C(=O)c1ccccc1 | 3.1 | / | / | / | /
Nc1cccc2c(O)cc(S(=O)(=O)O)cc12 | -1.5 | 16.9 | 13.1 | 19.4 | 36.0*
Cc1cc2nc(-c3ccc(SCC(=O)Nc4nccs4)nc3)[nH]c2cc1C | -2.1 | / | 0.0 | 11.5 | -6.2
CC1CN(C(C)CO)C(=O)c2cccc(NC(=O)Cc3ccccc3)c2OC1CN(C)Cc1ccc2c(c1)OCO2 (stereo not given) | / | 4.3 | / | / | /
SMILES | BioA inh | Mtb hypoxia inh | FBA Mtb inh | GDH-TPI counter | FadD28 FP inh
COc1ccccc1C#Cc1cnc2c(c1)C(=O)N([C@@H](C)CO)C[C@H](C)[C@H](CN(C)C(=O)CN(C)C)O2 | 2.8 | / | / | / | /
COc1cc2c(cc1OC)-c1cc3ccc4c(c3c[n+]1CC2)OCO4 | -23.6 | 2.4 | -0.6 | 35.3* | -2.2
COCCNC(=O)c1cc2c3ccccc3n(C)c2s1 | 1.9 | 6.5 | 2.7 | 46.8* | -0.4
O=C(CNC(=O)OCc1ccccc1)Oc1ccc2ccc(=O)oc2c1 | -0.8 | -4.5 | + | 13.3 | 0.3
CC(=O)Nc1ccc(S(=O)(=O)Nc2cccc(-c3csc(C)n3)c2)cc1 | 1.1 | 3.8 | 2.2 | 2.9 | -2.1
CC(C)n1c(=N)c(C(=O)NCCc2ccccc2)cc2c(=O)n3ccccc3nc21 | 1.7 | 5.0 | + | 12.1 | -3.7
O=C(CSc1nnc(CNc2ccc(Cl)cc2)o1)Nc1nc2c(s1)CCCC2 | -0.2 | -9.2 | 1.7 | 13.3 | 15.2*
CCN(CC)c1ccc(/C=C2\C(=O)NC(=S)N(c3ccc(OC)cc3OC)C2=O)o1 | -5.4 | 53.9* | -31.9 | -0.7 | -3.7
O=c1oc2c3c4c(cc2s1)CCCN4CCC3 | 0.7 | 3.2 | -0.7 | 10.3 | 0.4
O=S(=O)(O)c1cccc2c(N=Nc3ccc(O)c4ncccc34)cccc12 | 3.4 | 16.0 | -14.7 | 3.7 | 28.2*
COc1ccc([C@H]2CC(=O)C=C(c3ccc(NC(C)=O)cc3)C2)cc1OC | 2.6 | / | 6.6 | 36.8* | -1.5
COc1ccc(/C=N/N=C2/NC(=O)CC(C(=O)O)S2)cc1 (stereo not given) | -0.4 | / | -3.2 | 54.5* | -2.0
Cc1oc2c(c(C)cc3oc(=O)c(CC(=O)NCC(=O)NCC(=O)NCC(C)O)c(C)c32)c1C (stereo not given) | -0.9 | 0.6 | 23.9 | -0.7 | -0.3
Fc1ccc(C2=CC(c3ccco3)n3ncnc3N2)cc1 (stereo not given) | -19.1 | 7.8 | 113.3* | 18.6 | -2.0
O=C1C(Cl)=C(N2CCOCC2)C(=O)N1c1ccccc1Cl | -0.7 | -3.0 | -1.2 | 36.0* | -0.3
CC(=NNc1nc(-c2ccc(C)cc2C)cs1)c1cc2ccccc2oc1=O | / | 1.0 | / | / | /
N#Cc1c(-c2cccc(Br)c2)cc(-c2cccnc2)nc1N | -1.2 | 7.9 | 131.2* | 15.9 | 0.2
NC(=O)c1sc2nc(-c3ccccc3)ccc2c1N | 1.0 | 12.5 | -0.1 | -2.5 | -3.7
COc1ccc(OC)c2c1sc(=NC(=O)c1ccco1)n2C | -3.5 | 6.6 | -0.2 | 33.6* | -1.8
COc1ccc(C2=CC(=O)CC(C)(C)C2)cc1OC | 9.9 | 14.0 | 4.7 | 35.2* | -1.8
Nc1c(S(=O)(=O)c2ccccc2)c2nc3ccccc3nc2n1/N=C/c1cccc(O)c1 | -3.2 | / | 5.7 | 21.5 | -3.8
COc1ccc2nc(N3CCOCC3)cc(C)c2c1 | 0.1 | 16.6 | 85.2* | 15.1 | -1.1
CN(c1ccccc1)c1ccc(/C=C(/CCC(=O)O)c2nc3ccccc3s2)cc1[N+](=O)[O-] | / | 6.6 | -6.8 | 31.7* | 19.3*
Cc1ccc(C2=NC(=O)/C(=C/c3cc(O)c(O)c(Br)c3)S2)cc1 | 1.0 | 19.5 | -0.7 | 9.3 | 8.2*
COc1ccc2c(c1)/C(=C/c1cc(OC)c(OC)c(OC)c1)C(=O)N2 | / | / | 0.4 | 19.0 | 1.5
CCN(CC)Cc1c(O)ccc2cc(-c3nc4ccccc4n3C)c(=O)oc12 | -1.8 | 2.1 | + | 12.1 | 1.5
CCOC(=O)C(=NNc1ccc(Cl)cc1)S(=O)(=O)c1ccccc1 | / | 0.0 | / | / | /
